Consider 41 compounds from PubChem BioAssay AID652126 (The Scripps Research Institute Molecular Screening Center, 2013).

Structures are written as SMILES. In all, about 370,000 compounds went through this assay and about 3,700 (1%) were called active.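 Rule for the calls: active = activation above the mean over all tested compounds plus 3 SD (cut at about 0.9% in these data); inactive = the rest.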 The sample as a whole holds a higher share of actives than the screen did.

The assay has as its system Nuclear hormone receptor DAF-12 (Strongyloides stercoralis). As to the kind of experiment: S. stercoralis DAF-12 nuclear receptor activators, primary screen, cell-based, luminescence, HEK293, GRIP1 co-expression, lit1-tk-luc (AID 652126).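 Note: 0% = DMSO-only wells and 100% = 3 µM delta7-dafachronic acid wells.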 The note with it: HEK293 ssDAF-12/GRIP1 lit1-tk-luc reporter, at 6.8 µM, hits give high values, % of 3 µM dafachronic acid response.
As for `CCOC(=O)N1CCN(C(=O)C[C@H]2C[C@@]3(C(=O)OC)C(=C[C@H](C(C)(C)C)O[C@@H]3C)N(Cc3ccc(Cl)cc3Cl)C2=O)CC1`, the activation is -1.86% (inactive).
As for `CC(C)C(=O)Nc1oc(-c2ccccc2)cc1C#N`, the activation is -1.13% (inactive).
Regarding `O=C(O)c1n[nH]nc1-c1ccccc1`, the activation was -1.32% (inactive).
In the case of `CCC(C)(C)NC(=O)CN(C(=O)CCC(=O)Nc1cc(C)ccn1)c1ccc2c(c1)OCCO2`, the activation is -1.73% (inactive).
Next, `Cc1ccc(NC(=O)N2CCC(O)(c3cccnc3)CC2)cc1`: -1.43% (inactive); `Cc1cccc2c1N(CCOc1ccccc1)C(=O)C2=O`: -1.52% (inactive); `O=c1c2c(nc3cc(-c4cccc(Cl)c4)[nH]n13)CCCC2`: 1.57% (active).
Next, `COc1ccccc1C(=O)CSc1nnc(-c2ccccn2)n1-c1ccccc1`: -1.43% (inactive); `COC(=O)c1sccc1NC(=O)CCC1CCCC1`: -0.73% (inactive); `CN(CCO)c1cccc2c1S(=O)(=O)N(Cc1cn(Cc3ccc(C(F)(F)F)cc3)nn1)Cc1ccccc1O2`: -0.96% (inactive).
As for `COc1ccc(N2CCN(CCNS(=O)(=O)c3ccc(Cl)s3)CC2)cc1`, the activation was -0.86% (inactive).
On to `COc1cncc(-c2cnc3sc(NCCc4ccccn4)nn23)c1`, for which the activation was -1.45% (inactive).
Turning to `CCN(C(=O)[C@@H](C1CC1)[C@@H](O)c1ccc2ccccc2c1)c1ccccc1`, the activation is -1.3% (inactive).
For the compound `O=C(O)C1CCN(c2ccc([N+](=O)[O-])cc2[N+](=O)[O-])CC1`, the activation was 1.84% (active).
Turning to `COc1ccc(C(=O)c2c3ccc([N+](=O)[O-])cc3[n+]([O-])n2CCCN)cc1`, the activation was -1.18% (inactive).
Next, `O=C(Nc1ccn(Cc2ccccc2)n1)c1n[nH]c([N+](=O)[O-])c1Cl`: 1.07% (active); `CN(C)S(=O)(=O)c1cccc(C(=O)N/N=C\c2ccco2)c1`: -0.66% (inactive); `CC1CC(C)CN(CCCNC(=O)c2csc3c2CCCCC3)C1` (stereo unspecified): -1.8% (inactive).
Next, `O=C(COc1ccccc1Cl)Nc1ccc(C(=O)c2ccc(C(=O)O)cc2)cc1`: -1.01% (inactive); `COc1ccccc1CNS(=O)(=O)c1cc(C(=O)NCc2ccccn2)c(Cl)cc1Cl`: -1.13% (inactive); `COc1ccc(-c2csc(C(O)c3cccc(Cl)c3)n2)cn1` (stereo unspecified): -1.06% (inactive).
On to `O=C(Nc1ccccc1)N1CCN(Cc2nc3ccccc3c(=O)[nH]2)CC1`, for which the activation was -0.67% (inactive).
The figure for `Cc1ccc(OCc2nnc(SC3CCc4ccccc4C3=O)n2C)cc1` (stereo unspecified) is -0.36% (inactive); for `COc1ccc(/C=C/c2c(-c3cccc(C)c3)oc3ccc(-c4ccc5c(c4)OCO5)cc23)cc1` it is -1.12% (inactive).
Consider `CCOC(=O)c1cccc(NC(=O)CN(C)S(=O)(=O)c2ccc(-c3cocn3)s2)c1`, for which the activation is 0.72% (inactive).
In the case of `CCCn1nc(C(=O)NNC(=O)CSCC(=O)Nc2cc(C)on2)c2ccccc2c1=O`, the activation is -0.87% (inactive).
The figure for `O=C(Nc1ccc(F)cc1)c1cc2c(s1)CCCC2` is 0.25% (inactive).
The figure for `Cc1nnc(-c2ccc(Oc3ccc(C)c(C)c3)c([N+](=O)[O-])c2)o1` is -0.81% (inactive).
On to `O=C(O)c1cccc(S(=O)(=O)N2CC=C(c3ccccc3)CC2)c1`, for which the activation was -1.29% (inactive).
The figure for `CC(C)(C)N(CC#CCC(O)(c1ccccc1)C1CCCC1)CCO` (stereo unspecified) is -0.45% (inactive).
Next, `Nc1ccc(C(=O)Nc2ccccc2N)cc1`: 1.55% (active); `COc1cccc(NC(=O)CC2C(=O)NCCN2C(=S)Nc2ccc(F)cc2)c1` (stereo unspecified): -1.35% (inactive).
In the case of `O=C(OCC#CCSc1nnc(-c2ccco2)o1)c1ccc(F)cc1`, the activation was -0.22% (inactive).
Next, `COc1ccc2c(c1)CN1CN(CCc3ccccc3)S(=O)(=O)CC21` (stereo unspecified): -0.04% (inactive); `C=C(C)C1CC23C(=O)C4(C(=O)c5ccccc5)C[C@@]5(C)CCC(CC2C1(C)C)(C4=O)C35OC` (stereo partly specified): -1.03% (inactive); `Brc1ccccc1C1N=C(c2ccccc2)NO1` (stereo unspecified): 1.18% (active).
Regarding `Clc1ccc(-c2cc(-c3ccccn3)on2)c(Cl)c1`, the activation was 1.28% (active).
Next, `COc1ccc(C(=O)Nc2ccc(-n3nncc3C(C)(C)C)cc2)cc1`: -1.68% (inactive); `Cn1c(=O)c2c(nc(NCCNC(=O)c3ccco3)n2Cc2ccccc2F)n(C)c1=O`: -0.73% (inactive).
Consider `CC(=O)O[C@@]1(C(C)=O)CCC2[C@H]3C=C(C)C4=CC(=O)CC[C@@]4(C)C3CC[C@]21C` (stereo partly specified), for which the activation is -1.19% (inactive).
Turning to `Cc1cccc(S(=O)(=O)N2CN(CC3CCCO3)c3nc4ccccc4nc32)c1` (stereo unspecified), the activation was -0.43% (inactive).
